We go through 18 compounds from PubChem BioAssay (NCATS).

Inconclusive results are not listed. Calls of active or inactive are those of the source. The call rests on the fitted dose curve; in most records, active means well fitted curve in the direction sought with a large enough effect; inconclusive means small, poorly fitted or top-dose-only effect, or another doubt; inactive means no such curve, though single readings can be large; an effect the other way counts as inactive or inconclusive.

Assay [1] can be described thus: Quantitative High-Throughput drug screen in 47 multiple myeloma cell lines against the NCATS MIPE library collection: Karpas25_ECACC cell viability assay (AID 1918968; further: nearly all actives have a fitted effect of over 35% in size). In outline:
(§1)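 Myeloma cells (500 per well) were exposed to MIPE 4.0 compounds by pin transfer and incubated 48 hours at 37C, 5% CO2. Viability was read as ATP by CellTiter-Glo luminescence, normalised to DMSO (100%) and media-only (0%) wells.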

Assay [2] can be described thus: Quantitative High-Throughput drug screen in 47 multiple myeloma cell lines against the NCATS MIPE library collection: KMS27_JCRB cell viability assay (AID 1918970). Further: nearly all actives have a fitted effect of over 30% in size. The conditions noted are these: KMS27 myeloma cells, CellTiter-Glo ATP viability, 48 h; viability (% of DMSO): at 45.8 µM (top of the series). In outline:
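Myeloma cells (500 per well) were exposed to MIPE 4.0 compounds for 48 h at 37 °C, 5% CO2; viability was read as ATP luminescence with CellTiter-Glo, normalized to DMSO-only (100%) and media-only (0%) wells.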

Assay [3] in a line: Quantitative High-Throughput drug screen in 47 multiple myeloma cell lines against the NCATS MIPE library collection: KMS12BM_JCRB cell viability assay (AID 1918971). Further: nearly all actives have a fitted effect of over 35% in size. In outline:
(§2)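 Steps: seed 500 cells per well; pin-transfer MIPE 4.0 library; incubate 48 h at 37C, 5% CO2, humidified; add CellTiter-Glo, 5 min room temperature; read luminescence.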

Assay [4] is described as follows: Quantitative High-Throughput drug screen in 47 multiple myeloma cell lines against the NCATS MIPE library collection: KMS12PE_JCRB cell viability assay (AID 1918972). Further: nearly all actives have a fitted effect of over 30% in size. In outline: as §2
A short description of assay [5]: Quantitative High-Throughput drug screen in 47 multiple myeloma cell lines against the NCATS MIPE library collection: KMS26_JCRB cell viability assay (AID 1918975). Further: nearly all actives have a fitted effect of over 45% in size. The essentials:
as §2

The nature of assay [6]: Quantitative High-Throughput drug screen in 47 multiple myeloma cell lines against the NCATS MIPE library collection: MMM1_PLB cell viability assay (AID 1918976). Further: nearly all actives have a fitted effect of over 35% in size. In outline: (§3)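 Inhibition of viability over 48 h was scored by ATP content (CellTiter-Glo) in 500-cell wells. Zero and full viability were defined by media-only and DMSO-only wells.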
Assay [7] is described as follows: Quantitative High-Throughput drug screen in 47 multiple myeloma cell lines against the NCATS MIPE library collection: KMS20_JCRB cell viability assay (AID 1918973). Further: nearly all actives have a fitted effect of over 45% in size. The essentials:
as §1

Assay [8] is described as follows: Quantitative High-Throughput drug screen in 47 multiple myeloma cell lines against the NCATS MIPE library collection: KMS21BM_JCRB cell viability assay (AID 1918974). To be noted: ATP luminescence, 48 h; viability: at 45.8 µM (top of the series). The essentials:
as §1

Assay [9] is described as follows: Quantitative High-Throughput drug screen in 47 multiple myeloma cell lines against the NCATS MIPE library collection: NCIH929_DSMZ cell viability assay (AID 1918978). Further: nearly all actives have a fitted effect of over 35% in size. In outline:
as §3

Assay [10] can be described thus: Quantitative High-Throughput drug screen in 47 multiple myeloma cell lines against the NCATS MIPE library collection: MOLP8_DSMZ cell viability assay (AID 1918977). Further: nearly all actives have a fitted effect of over 45% in size. The essentials: as §3
Potency means the concentration at half of the fitted maximal effect.

As to `NCC1CCC(C(=O)O)CC1` (stereo unspecified), the Potency result in assay [1], in assay [2], in assay [3], in [4] and in assay [5] was “inactive” throughout. Moreover, the Potency in assay [6] is 0.0148 µM (active).
Consider `CNC(=O)c1c(-c2ccc(F)cc2)oc2cc(N(CCO)S(C)(=O)=O)c(C3CC3)cc12`, for which the Potency in assay [1] was 20.9 µM (active).
`O=C1CN2Cc3c(ccc(Cl)c3Cl)N=C2N1`: the Potency in assay [1] was 26.4 µM (active); in assay [2] it was 0.296 µM (active); in [3], 23.5 µM (active); in assay [6] it was 23.5 µM (active). Besides, the Potency entry in assay [4] and in assay [7] was “inactive” each time.
For the compound `COc1ccc2cc1Oc1ccc(cc1)C[C@H]1c3cc(c(OC)cc3CCN1C)Oc1c(OC)c(OC)cc3c1[C@H](C2)N(C)CC3`, the Potency is 20.9 µM (active) in assay [1]; 3.72 µM (active) in assay [2]; 13.2 µM (active) in [3]; 4.69 µM (active) in assay [4]; 14.8 µM (active) in assay [5]; 6.62 µM (active) in [6].
Turning to `CCOc1ccccc1N=Nc1c(C)[nH]n(-c2nc(-c3ccccc3)cs2)c1=O`, the Potency is 1.66 µM (active) in assay [1]; 9.35 µM (active) in [2]; 16.6 µM (active) in assay [3]; 18.7 µM (active) in assay [4]; 4.18 µM (active) in [5]; 8.33 µM (active) in assay [6]. For the same compound, in assay [9], the Potency was 0.264 µM (active). For the same compound, in [8], the Potency entry is “inactive”.
As for `C[C@@H]1CCO[C@H]2Cn3cc(C(=O)NCc4ccc(F)cc4F)c(=O)c(O)c3C(=O)N12`, the Potency in assay [1] was 18.7 µM (active); in [3], 20.9 µM (active). The Potency result in assay [2] and in [4] was “inactive” throughout.
On to `O=C(CC12CC3CC(CC(C3)C1)C2)Nc1cccc2nc(NCCNCCO)ccc12`, for which the Potency is 5.9 µM (active) in assay [1]; 18.7 µM (active) in assay [2]; 18.7 µM (active) in assay [3]; 9.35 µM (active) in [4]; 6.62 µM (active) in [7]; 18.7 µM (active) in [5].
For `Cc1ccccc1-n1c(Cn2nc(-c3cccc(O)c3)c3c(N)ncnc32)nc2cccc(C)c2c1=O`, the Potency was 2.64 µM (active) in assay [1]; 0.469 µM (active) in assay [2]; 8.33 µM (active) in [3]; 0.935 µM (active) in [4]; 5.26 µM (active) in assay [7]; 11.8 µM (active) in assay [5]. Further, the values for the Potency in assay [6] and in assay [10] were 18.7 µM (active) and 5.9 µM (active), respectively.
`CC(C)(F)C[C@H](N[C@@H](c1ccc(-c2ccc(S(C)(=O)=O)cc2)cc1)C(F)(F)F)C(=O)NC1(C#N)CC1`: the Potency result in [1] and in assay [2] was “inactive” throughout.
In the case of `CN(C)CC[C@H](CSc1ccccc1)Nc1ccc(S(=O)(=O)NC(=O)c2ccc(N3CCN(Cc4ccccc4-c4ccc(Cl)cc4)CC3)cc2)cc1[N+](=O)[O-]`, the Potency is 1.48 µM (active) in assay [1]; 0.0187 µM (active) in [2]; 0.187 µM (active) in assay [3]; 0.0235 µM (active) in assay [4]; 0.0833 µM (active) in [8]; 1.66 µM (active) in [5].
For `CCOC(=O)[C@@H](N)CCC(=O)N[C@@H](CSCc1ccccc1)C(=O)N[C@@H](C(=O)OCC)c1ccccc1`, the Potency in assay [1] and in [2] was 23.5 µM (active) each time.
For `N#CC(c1ccc(Cl)cc1)c1c(Cl)cc(-n2ncc(=O)[nH]c2=O)cc1Cl` (stereo unspecified), the Potency was 8.33 µM (active) in assay [1]; 5.9 µM (active) in [2]; 20.9 µM (active) in assay [3]; 13.2 µM (active) in [4]; 3.72 µM (active) in assay [7]; 0.235 µM (active) in [8]. The Potency result in assay [5] and in assay [10] was “inactive” each time.
On to `Cc1ccc(NC(=O)Nc2cc(C(F)(F)F)ccc2F)cc1Nc1ccc2c(c1)NC(=O)C2=Cc1ccc[nH]1`, for which the Potency in assay [1] is 5.26 µM (active); in assay [2], 8.33 µM (active); in assay [3], 26.4 µM (active); in [4], 2.35 µM (active); in assay [5], 37.2 µM (active); in [6], 33.2 µM (active).
With `C=C1[C@H](n2cnc3c(=O)[nH]c(N)nc32)C[C@H](O)[C@H]1CO`, the Potency is 2.96 µM (active) in [1]; 5.9 µM (active) in assay [2]; 0.418 µM (active) in assay [3]; 0.296 µM (active) in assay [4]; 1.32 µM (active) in assay [8]; 3.72 µM (active) in [6]. In [9], the Potency was 20.9 µM (active). Further, the Potency result in [5] is “inactive”.
Regarding `O=C(Nc1ncc(SCCN2CCCC2)s1)[C@]1(c2ccc(S(=O)(=O)C3CC3)cc2)C[C@@H]1C1CCCCC1`, the Potency was 18.7 µM (active) in assay [1]; 7.43 µM (active) in [2]; 23.5 µM (active) in assay [3]; 5.26 µM (active) in [4]; 23.5 µM (active) in assay [5]; 14.8 µM (active) in [6]. Moreover, the Potency was 16.6 µM (active) in assay [10] and 20.9 µM (active) in assay [9].
As for `CC[C@H](NC(=O)[C@H](C)NC)C(=O)N1C[C@@H](O)C[C@H]1Cc1c(-c2[nH]c3cc(F)ccc3c2C[C@H]2C[C@H](O)CN2C(=O)[C@H](CC)NC(=O)[C@H](C)NC)[nH]c2cc(F)ccc12`, the Potency in assay [1] is 16.6 µM (active); in assay [2] it was 0.935 µM (active); in assay [4], 11.8 µM (active); in assay [8], 0.526 µM (active); in assay [9], 20.9 µM (active). Besides, the Potency result in [3] and in assay [10] was “inactive” in each case.
Take `CCCCCCCCCCCCCC(=O)N[C@H](CO)[C@H](O)c1ccc([N+](=O)[O-])cc1`: the Potency was 18.7 µM (active) in [1]; 14.8 µM (active) in assay [2]; 23.5 µM (active) in assay [3]; 8.33 µM (active) in assay [4]; 23.5 µM (active) in assay [7].
For the compound `CCC(C)SSc1ncc[nH]1` (stereo unspecified), the Potency is 4.18 µM (active) in [1]; 10.5 µM (active) in assay [2]; 13.2 µM (active) in assay [3]; 9.35 µM (active) in assay [4]; 8.33 µM (active) in assay [8]; 3.72 µM (active) in assay [5]. Moreover, the Potency in assay [6] is 7.43 µM (active); in [10] it was 4.18 µM (active); in assay [9], 3.72 µM (active).
